Test results taken from ChEMBL document CHEMBL4513146, “CO-ADD screening of Karazin Kharkiv National University (Ukraine) compounds”.
Potency and affinity values are given separately.

How the values were obtained:
[1] = system: Staphylococcus aureus; settings: Concentration 32 ug.mL-1;; ASSAY_TEST Inhibition of Bacterial Growth; detection method Absorption (OD600); MEDIA CAMHB; plate type 384well; NBS; CORNING #3640; time 18 hr
[2] = system: Escherichia coli; settings: Concentration 32 ug.mL-1;; ASSAY_TEST Inhibition of Bacterial Growth; detection method Absorption (OD600); MEDIA CAMHB; plate type 384well; NBS; CORNING #3640; time 18 hr

| Structure (SMILES) | Inhibition [1] [%] | Inhibition [2] [%] |
| --- | --- | --- |
| COc1ccc(-c2cc3c4nn(CC(=O)Nc5ccccc5Cl)c(=O)n4ccn3n2)cc1 | -2.84 | -5.57 |
| CCc1cccc(NC(=O)Cn2nc3nc(N4CCCCCC4)ccn3c2=O)c1 | 0.41 | -5.25 |
| COc1ccccc1NC(=O)Cn1nc2c(SCc3ccccc3)nccn2c1=O | -5.43 | -12.47 |
| COc1ccccc1N1CCN(C(=O)Cn2nc3ccc(-c4ccccc4)nn3c2=O)CC1 | -11.69 | -1.16 |
| COc1ccc(-n2ccn3c(-c4ccc([N+](=O)[O-])cc4)nnc3c2=O)cc1Cl | 17.28 | 1.52 |
| Cc1ccc(-c2ccc3nnc(CCC(=O)NCc4ccc(Br)cc4)n3n2)cc1 | 14.28 | 0.41 |
| CCN(C(=O)Cn1nc2nc(Nc3ccc(F)cc3)ccn2c1=O)c1ccccc1 | 12.68 | -3.17 |
| Cc1cc(C)cc(Nc2nc(C)cc3nn(CC(=O)Nc4ccccc4)c(=O)n23)c1 | 4.32 | -6.45 |
| O=C(CCc1nnc2c(N3CCCCC3)nc3ccccc3n12)NCc1ccccc1Cl | 7.81 | 4.64 |
| COc1cccc(-c2nc(CSc3nc4ccccc4n4c(C(C)C)nnc34)c(C)o2)c1OC | 5.27 | -1.56 |
| O=S(=O)(c1cccn2cnnc12)N(Cc1cccc(Cl)c1)c1cc(F)cc(F)c1 | 17.81 | -3.49 |
| N#CCn1nc2n(CCC(=O)NC3CCCCC3)c(=O)c3ccccc3n2c1=O | 8.56 | 0.43 |
| Cc1ccc(Cn2nc3c(=O)n(-c4cccc(Cl)c4C)ccn3c2=O)cc1 | 8.26 | -3.14 |
| COc1ccccc1NC(=O)Cn1c(=O)c2nnc(C(C)C)n2c2ccccc21 | 22.81 | -0.08 |
| Cc1cc(C)cc(N(Cc2ccc(F)cc2)S(=O)(=O)c2cccn3cnnc23)c1 | -4.06 | -5.96 |
| CC(C)CCn1c(=O)c2sccc2n2c(=O)n(CC(=O)NC(C)C)nc12 | -2.24 | -10.46 |
| Cc1cccc(C)c1NC(=O)Cn1nc2c(Sc3cccc(F)c3)nccn2c1=O | 9.75 | -2.6 |
| CCc1nnc2c(S(=O)(=O)N(Cc3cc(F)cc(F)c3)c3ccc(F)cc3)cccn12 | -5.33 | -11.24 |
| Cc1cc(C)c(NC(=O)CSc2nnc3c4cc(-c5ccccc5)nn4ccn23)c(C)c1 | 6.45 | -2.49 |
| Cc1ccc(N(Cc2ccccc2F)S(=O)(=O)c2ccc3nncn3c2)cc1 | -11.4 | -11.46 |
| CCCCOc1ccc(-c2cc3c4nnc(SCC(=O)Nc5c(C)cccc5C)n4ccn3n2)cc1 | -7.16 | -10.46 |
| Cc1cccc(NC(=O)Cn2nc3c4cc(-c5ccc(F)cc5)nn4ccn3c2=O)c1C | -2.18 | -5.27 |
| COc1ccc(NC(=O)Cn2nc3nc(N4CCCCCC4)ccn3c2=O)cc1Cl | -1.58 | -10.88 |
| Cc1ccc(CNC(=O)CSc2nnc3c4cc(-c5ccc(F)cc5)nn4ccn23)cc1 | 12.38 | -2.28 |

| Structure (SMILES) | Inhibition [1] [%] | Inhibition [2] [%] |
| --- | --- | --- |
| O=C(Cn1nc2ccc(Sc3cccc(F)c3)nn2c1=O)Nc1cccc(Cl)c1 | -0.09 | -4.86 |
| COC(=O)c1ccc(NC(=O)Cn2c(=O)c3nnc(C(C)C)n3c3ccccc32)cc1 | 8.86 | 0.09 |
| COc1cc(Cl)c(C)cc1NC(=O)Cn1nc2ccc(SC(C)(C)C)nn2c1=O | 0.92 | 3.96 |
| Cc1ccc(C)c(NC(=O)Cn2nc3ccc(-c4ccccc4)nn3c2=O)c1 | -0.8 | -9.05 |
| Cc1oc(-c2cccc(Cl)c2)nc1CSc1nc2ccccc2n2c(C)nnc12 | 0.94 | 1.96 |
| Cc1ccccc1NC(=O)Cn1nc2c(SC3CCCCC3)nccn2c1=O | 1.84 | -9.01 |
| O=C(Cn1nc2c(SCc3ccc(Cl)cc3)nccn2c1=O)N1CCN(c2ccccc2)CC1 | -0.6 | -2.68 |
| O=C(Cn1nc2c3sc(N4CCCC4)nc3ncn2c1=O)Nc1ccc(C(F)(F)F)cc1 | 13.19 | -0.19 |
| O=c1c2sccc2n2c(=O)n(Cc3cccc(Br)c3)nc2n1Cc1cccs1 | -27.59 | -23.42 |
| COc1cc(NC(=O)CSc2nnc3c(=O)n(-c4cccc(F)c4)ccn23)cc(OC)c1 | 10.57 | -3.07 |
| COc1ccc(NC(=O)CSc2nc3ccccc3n3c(C(C)C)nnc23)cc1Cl | -3.22 | -5.08 |
| COc1cccc(Oc2nccn3c(=O)n(CC(=O)Nc4ccc(OC)c(Cl)c4)nc23)c1 | 8.12 | -5.35 |
| COc1cc(OC)c(NC(=O)Cn2nc3c(Oc4ccccc4)nccn3c2=O)cc1Cl | -15.01 | -15.59 |
| CCc1ccccc1Sc1nccn2c(=O)n(CC(=O)N3CCN(c4ccccc4)CC3)nc12 | -10.72 | -11.22 |
| COCCCNC(=O)CSc1nnc2c(=O)n(Cc3ccccc3)ccn12 | 7.01 | -1.7 |
| CCOC(=O)c1ccccc1NC(=O)Cn1nc2c(Oc3ccc(C)cc3)nccn2c1=O | -14.8 | -17.92 |
| COc1ccc(CN(c2ccc(F)cc2)S(=O)(=O)c2cccn3cnnc23)cc1F | 11.25 | -4.31 |
| CCOC(=O)N1CCN(C(=O)CCc2nnc3c4cc(-c5ccc(F)cc5)nn4ccn23)CC1 | 10.85 | 2.2 |
| CC(C)c1nnc2c(=O)n(CC(=O)Nc3ccc(F)cc3F)c3ccccc3n12 | 12.23 | 2.42 |
| CCOc1ccc(-n2ccn3c(SC(C)C(=O)Nc4ccc5c(c4)OCCO5)nnc3c2=O)cc1 (configuration not stated) | 14.02 | 0.39 |
| Cc1nnc2c(S(=O)(=O)N(Cc3ccccc3F)c3ccc(C(C)C)cc3)cccn12 | 11.33 | -2.7 |
| O=S(=O)(c1ccc2nncn2c1)N(Cc1ccccc1F)c1ccc(F)c(F)c1 | -7.25 | -4.39 |
| Cc1ccc(Sc2nccn3c(=O)n(CC(=O)Nc4ccc(Br)cc4)nc23)c(C)c1 | -1.98 | -4.39 |
| O=C(Cn1nc2ccc(SCc3ccc(Cl)cc3)nn2c1=O)NCc1ccc2c(c1)OCO2 | -2.67 | -11.22 |

| Structure (SMILES) | Inhibition [1] [%] | Inhibition [2] [%] |
| --- | --- | --- |
| Cc1cccc(Cn2nc3n(CCc4ccccc4)c(=O)c4sccc4n3c2=O)c1 | -3.57 | -0.08 |
| CC(C)c1ccc(N(Cc2ccccc2F)S(=O)(=O)c2cccn3cnnc23)cc1 | 2.39 | -0.79 |
| COc1cccc(-n2ccn3c(SCC(=O)c4ccc(C)cc4)nnc3c2=O)c1 | 8.57 | -9.45 |
| O=C(Cn1nc2ccc(SC3CCCCC3)nn2c1=O)NCc1ccc(Cl)cc1 | 6.56 | -1.29 |
| CC(=O)Nc1ccc(NC(=O)CSc2nc3ccccc3n3cnnc23)cc1 | -1.2 | 2.28 |
| CC(C)CCn1c(=O)c2sccc2n2c(=O)n(CC(N)=O)nc12 | 1.13 | -3.19 |
| Cc1ccc(NC(=O)Cn2nc3ccc(SC(C)C)nn3c2=O)c(C)c1 | -3.52 | 4.56 |
| Cc1ccc(Sc2ccc3nn(CC(=O)Nc4ccc(Br)c(C)c4)c(=O)n3n2)cc1 | 8.43 | -6 |
| COc1cccc(CN(c2cc(C)cc(C)c2)S(=O)(=O)c2cccn3c(C)nnc23)c1 | -0.14 | -8.8 |
| COc1cccc(-n2ccn3c(SCC(=O)c4ccc(F)cc4)nnc3c2=O)c1 | 13.82 | -3.39 |
| O=C(Cn1nc2c(Sc3ccccc3)nccn2c1=O)Nc1ccc2c(c1)OCCO2 | -4.66 | -0.55 |
| Cc1nnc2ccc(S(=O)(=O)N(Cc3ccccc3F)c3cccc(F)c3)cn12 | 9.15 | -8.44 |
| CCCNC(=O)Cn1nc2cc(C)nc(Nc3cc(C)cc(C)c3)n2c1=O | 13.08 | 0.71 |
| CCCCOc1ccc(-c2cc3c4nnc(SCC(=O)NCc5ccc(OC)cc5)n4ccn3n2)cc1 | -2.43 | -7.34 |
| O=C(CCc1nnc2c3cc(-c4ccccc4)nn3ccn12)N1CCN(C(=O)c2ccco2)CC1 | 7.4 | 0.93 |
| COc1ccc(C)cc1NC(=O)Cn1nc2c3cc(-c4ccc(Cl)cc4)nn3ccn2c1=O | 8.09 | 3.41 |
| Cc1ccc(-c2ccc3nn(CC(=O)Nc4ccc(Cl)cc4F)c(=O)n3n2)cc1 | 8.27 | -2.22 |
| COc1cc(NC(=O)Cn2nc3ccc(C(=O)NCc4ccccc4)cn3c2=O)cc(OC)c1OC | -6.97 | -8.69 |
| Cc1ccc(CNC(=O)Cn2nc3ccc(SCc4ccc(Cl)cc4)nn3c2=O)cc1 | 11.66 | -2.92 |
| CC(C)c1nnc2c(=O)n(CC(=O)Nc3cccc(C#N)c3)c3ccccc3n12 | 14.89 | 2.48 |
| O=S(=O)(c1cccn2c(SCc3c(F)cccc3Cl)nnc12)N1CCCC1 | 5.67 | 0.4 |
| Cc1ccc(NC(=O)Cn2nc3c(N4CCOCC4)nccn3c2=O)cc1F | 9.97 | 2.81 |
| CCCCn1c(=O)c2sccc2n2c(=O)n(CC(=O)NC(C)C)nc12 | 6.34 | -3.44 |
